Source: PubChem
The entries come from a sample that favours hits as a whole.
12-LOX inh – inhibitors of human 12S-lipoxygenase ALOX12. P18054. AID 1671190. hit rate 1.1% among 580,000. purified 12hLO, xylenol orange hydroperoxide absorbance. Potency, µM (doses to about 108 µM), inactives show top-dose activity change, negative = inhibition, actives largely listed as inhibitors; note: potency is the fitted concentration of half-maximal effect
Target sequence (P18054 whole entry, looked up): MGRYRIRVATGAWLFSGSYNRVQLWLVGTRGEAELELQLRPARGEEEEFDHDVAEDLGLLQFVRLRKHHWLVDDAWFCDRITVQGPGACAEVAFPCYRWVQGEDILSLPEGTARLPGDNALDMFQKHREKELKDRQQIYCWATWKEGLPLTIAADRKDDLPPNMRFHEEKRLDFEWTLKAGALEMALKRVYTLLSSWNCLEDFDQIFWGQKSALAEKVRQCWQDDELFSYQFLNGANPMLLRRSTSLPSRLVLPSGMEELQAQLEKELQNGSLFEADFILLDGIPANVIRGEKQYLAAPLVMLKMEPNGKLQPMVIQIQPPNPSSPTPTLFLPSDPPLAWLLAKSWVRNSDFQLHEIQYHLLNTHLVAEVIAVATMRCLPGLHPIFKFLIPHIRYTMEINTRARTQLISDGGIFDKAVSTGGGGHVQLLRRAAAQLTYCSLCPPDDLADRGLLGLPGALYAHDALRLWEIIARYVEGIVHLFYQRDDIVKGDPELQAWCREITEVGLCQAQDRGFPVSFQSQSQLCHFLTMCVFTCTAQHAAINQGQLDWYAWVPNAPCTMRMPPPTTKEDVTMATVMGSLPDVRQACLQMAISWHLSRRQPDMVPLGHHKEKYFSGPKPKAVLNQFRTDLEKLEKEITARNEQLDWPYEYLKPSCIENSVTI
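Purified human 12hLO at 150 nM in 25 mM Hepes, 0.01% Triton X-100, pH 7.0, preincubated 15 min at room temperature with compound. Reaction started with 40 uM arachidonic acid, 30 min at room temperature. Hydroperoxide measured by Fe-xylenol orange, 573/405 nm absorbance ratio.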
HT1080NT lethal – kills 2HG-producing HT-1080-NT fibrosarcoma cells. HT-1080-NT fibrosarcoma viability, CellTiter-Glo ATP luminescence, 48 h. Potency, µM (series often up to 46.1 µM), without a hit: top-dose activity, negative = less viability, usual class: cytotoxic. hit rate 1.6% among 360,000. AID 686970;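 note: NT is the 2HG producing partner of a matched IDH1 knockdown line; potency is the fitted concentration of half-maximal effect; 0% = DMSO-treated cells and -100% = media-only wells without cells; nearly all actives have a fitted effect of over 55% in size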
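HT-1080-NT; 750 cells/well; 5% FBS RPMI; 48 h compound, 37 degrees C; CellTiter-Glo luminescence; curve fitting and curve-class assignment.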
DT40 TDP1 CPT – DT40-hTDP1 cell growth loss with CPT; chicken DT40 Tdp1-/-;hTDP1 cells + 20 nM CPT, ATP luminescence, 48 h; hit rate 12% among 420,000; Potency, µM (series often up to 46.2 µM), without a hit: at the highest dose activity change, negative = growth inhibition, hits mostly inhibitors; note: potency is the fitted concentration of half-maximal effect; nearly all actives have a fitted effect of over 55% in size
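Chicken DT40 Tdp1-/- cells stably complemented with human TDP1 were seeded at 400 cells/well in medium containing 20 nM camptothecin, exposed to pin-transferred compounds, and grown at 37 °C for at least 48 hr. Viability was read as ATP luminescence.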
IL1B secr inh – blocks inflammasome-driven IL-1 beta release | hit rate 4.7% among 360,000 | THP-1 LPS/ATP IL-1B secretion, AlphaLISA, 16 h; active compounds read low | activity change, % at 57.5 µM; in the data active = activity change below about -50%; inconclusive = mostly about -30% to -49%
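THP-1 cells pretreated 1 hr with compounds (up to 57.5 uM final), then stimulated with LPS (250 ng/mL final) plus ATP (1.25 mM final); secreted IL-1B measured by AlphaLISA after 16 hr, decreased signal indicating inhibition.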
TDP1 cell noCPT – qHTS for Inhibitors of human tyrosyl-DNA phosphodiesterase 1 (TDP1): qHTS in cells in absence of CPT | AID 686978, 2013 | DT40 Tdp1-/- hTDP1 cells, no CPT, ATP luminescence, 48 h | Potency, µM (highest dose often 46.2 µM), for the others: at the highest dose activity change, negative = growth inhibition, actives largely listed as inhibitors | hit rate 15% among 420,000; note: potency is the fitted concentration of half-maximal effect; nearly all actives have a fitted effect of over 55% in size
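Chicken DT40 Tdp1-/- cells stably complemented with human TDP1 were seeded at 400 cells/well with DMSO in place of 20 nM camptothecin. After compound pinning, cells grew at least 48 hr at 37 °C; viability read by CellTiter-Glo luminescence.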
HT1080 IDH1KD tx – kills HT-1080 cells with IDH1 knockdown. HT-1080 IDH1 knockdown viability, ATP luminescence, 48 h. Potency, µM (highest dose often 46.1 µM), without a hit: top-dose activity, negative = toxicity, hits mostly cytotoxic. hit rate 2% among 360,000;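 note: potency is the fitted concentration of half-maximal effect; 0% = DMSO wells and -100% = cell-free medium wells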
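Viability of IDH1-knockdown HT-1080 fibrosarcoma cells was assessed by CellTiter-Glo after 48 h at 37 °C with titrated compound; concentration-effect curves were classified by fit quality and response size.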
An asterisk follows results filed as active; ? = inconclusive; . = no result given; [ ] = dose if it differs, or a comment. Unless noted, calls come from the whole dose curve; as a rule, active = well fitted curve in the direction sought with a large enough effect; inconclusive = small, poorly fitted or top-dose-only effect, or another doubt; inactive = no such curve, though single readings can be large; an effect the other way counts as inactive or inconclusive. Unless noted, % is set by controls: 0 for no effect and ±100 for the full control effect.

SMILES	12-LOX inh	HT1080NT lethal	DT40 TDP1 CPT	IL1B secr inh	TDP1 cell noCPT	HT1080 IDH1KD tx
COc1ccc(-c2c(-c3cc(OC)cc(OC)c3)sc3ccc(OC)cc23)cc1	-29.2%	-0.7%	-28.0%	-11.8	-10.4%	-2.6%
O=C(OC1CCOC1=O)c1ccccc1Nc1ccccc1 (stereo not given)	-28.3%	.	.	.	.	.
COc1cc(C(=O)NC2CCCCCCC2)cc(OC)c1OC	26.1%	18.7%	21.3%	40.7	?	6.6%
COc1cccc(CNS(=O)(=O)c2ccc3c(c2)OCCO3)c1	-3.9%	.	.	.	.	.
Cc1ccc(-n2c(SCc3ccccc3F)nc3[nH]ncc3c2=O)cc1Cl	?	.	20.6µM*	.	14.6µM*	.
NC(=O)C1CCN(C(=O)c2ccc3c(c2)CCN3S(=O)(=O)c2ccc(Cl)cc2)CC1	-29.3%	.	.	.	.	.
Cc1ccccc1NC(=O)Cn1c(=O)oc2ccccc21	11.4%	13.5%	3.66µM*	12.9	2.06µM*	2.5%
COc1ccc(-c2nc(CSc3nc(C)c(C)c(=O)[nH]3)c(C)o2)c(OC)c1	-6.0%	.	.	.	.	.
Cc1noc(C)c1[S+](=O)([O-])N1CCC2(CC1)C(=O)NCN2Cc1ccc(Cl)cc1	-6.0%	.	.	.	.	.
CCn1ccc(C(=O)N2CCC(Cn3c(C)cnc3C)CC2)n1	35.6%	.	.	.	.	.
COCCc1noc(-c2ccc(N(C)CCc3cnn(C)c3)nc2)n1	17.4%	.	.	.	.	.
Cc1ccc(-c2noc(CNC(=O)c3ccc(C)c(Cl)c3)n2)cc1	-27.5%	.	?	.	23.1µM*	.
O=C(/C=C/c1cccc([N+](=O)[O-])c1)c1ccc([N+](=O)[O-])o1	-4.9%	5.8µM*	0.164µM*	-51.7*	0.164µM*	5.8µM*
O=[N+]([O-])c1ccc2[nH]c(O)c(N=NC(=S)NCC3CCCO3)c2c1 (stereo not given)	-0.3%	3.0%	?	9.2	14.6µM*	5.0%
C#C[C@]1(OC(C)=O)CC[C@H]2[C@@H]3CCC4=C/C(=N/O)CC[C@@H]4[C@H]3CC[C@@]21CC	-15.9%[22.9 µM]	.	?	.	18.8µM*	.
N#CCC(=O)Nc1ccc(C(=O)NCCC(c2ccccc2)c2ccccc2)cc1	-0.1%	-2.8%	2.5%	37.6	-13.9%	-13.1%
O=C(c1cc(-c2ccc(Cl)cc2)n[nH]1)N1CCc2ccccc2C1	?	18.5%	-15.3%	-16.9	-1.7%	17.0%
O=C(NCc1cccs1)c1nc(-c2cccc(C(F)(F)F)c2)c2cnccn12	-20.8%	.	.	.	.	.
N#CC1=C2CCCCC2(O)NC1=O (stereo not given)	-17.3%	8.8%	-3.9%	5.0	4.2%	4.2%
CCOC(=O)Cn1c(-c2ccccc2)nc2ccccc2c1=O	-19.1%	1.9%	-11.2%	17.8	2.5%	5.6%
CCCCN(CCCC)CC(O)CN(c1cc([N+](=O)[O-])ccc1OC)S(=O)(=O)c1ccccc1 (stereo not given)	-7.7%	?	?	.	14.6µM*	?
CCOc1ccc(NC(=S)NNc2ccnc3cc(Cl)ccc23)cc1	?	?	?	-88.9*	13µM*	?
O=C(CCCC1=NS(=O)(=O)c2ccccc2N1)N1CCN(c2ccc(Cl)cc2)CC1	-6.4%	-0.2%	16.4µM*	10.0	?	-1.4%
c1ccc(CNc2nc(-c3cccs3)nc3ccccc23)cc1	-0.4%	?	?	.	?	18.4µM*
COc1ccc(-c2noc(CN3CCN(c4cccc(Cl)c4)CC3)n2)cc1	-5.9%	.	?	.	?	.
SMILES	12-LOX inh	HT1080NT lethal	DT40 TDP1 CPT	IL1B secr inh	TDP1 cell noCPT	HT1080 IDH1KD tx
COC1=CC(=O)C(O)=C(CCCCCCC/C=C/CCCCCCCC2=C(O)C(=O)C=C(OC)C2=O)C1=O	.	1.8%	-4.3%	82.9	-24.8%	5.6%
Cc1cc(C)cc(NC(=O)c2ccc(CSc3nnnn3C)cc2)c1	0.2%	-5.0%	-5.7%	-52.8*	-6.2%	-10.3%
CNS(=O)(=O)c1ccc(NC(=O)c2ccoc2C)cc1	-3.9%	1.2%	-2.5%	-7.7	-25.8%	0.0%
O=C(CNC(=O)c1ccccc1)N/N=C/c1cc(Br)ccc1O	-14.8%	?	7.31µM*	60.5	7.31µM*	16.4µM*
S=C(NCCCN1CCOCC1)NN=C1c2ccccc2-c2ccccc21	44.7µM*	-23.5%	5.8µM*	-14.0	5.8µM*	?
COCCNc1nc2cc(-c3cccc(C(F)(F)F)c3)sc2c(=O)n1C	7.9%	11.5%	?	72.1	-21.6%	3.2%
O=C(CN1C(=O)CSc2ccc(S(=O)(=O)N3CCCCC3)cc21)NCc1ccc(F)cc1Cl	-12.1%	.	23.1µM*	.	?	.
Cc1ccc(S(=O)(=O)N2CCCCC2)cc1C(=O)OCC(=O)N1c2ccccc2NC(=O)C1(C)C	3.8%	14.0%	?	-7.2	?	11.7%
O=[N+]([O-])c1cccc(/C=C/c2ccncc2)c1	4.1%	-0.1%	-20.6%	?	-23.8%	-10.6%
Cc1cccc(NC(=O)CN2CCN(C(=O)c3ccc(OCc4cn5ccccc5n4)cc3)CC2)c1C	10.9%	-8.4%[9.24 µM]	18.4µM*	?	9.2µM*	-1.9%
COC(=O)c1ccc(CSc2nc3ccccc3c(=O)n2C)o1	?	-17.4%	14.6µM*	?	?	-0.8%
COc1cc2ccccc2cc1C(=O)Nc1cc(C)ccn1	14.8%	-14.4%	?	-56.8*	?	-17.1%
Cc1ccccc1NC(=O)c1cccc(NC(=O)c2c(C(=O)O)cccc2[N+](=O)[O-])c1	152.5%	?	13.5%	-10.4	-9.7%	21.0%
COc1ccc(OCc2ccc(-c3nc(C#N)c(NCc4ccc(F)cc4)o3)o2)cc1	-18.9%	.	?	.	23.1µM*	.
CCOC(=O)C1CCN(S(=O)(=O)c2cc(-c3onc(C)c3C)ccc2C)CC1	-9.4%	.	?	.	?	.
Cc1nnc2nc(N)[nH]n2c1=O	10.3%	.	.	.	.	.
